Holding throughout (test): DAPPL (digital affinity profiling via proximity ligation, sequencing); 10 mM Tris-HCl pH 7.5, 50 mM NaCl, 1 mM DTT, 4% glycerol, room temperature, 30 min; GST-TFs on glutathione beads, 16-mer random dsDNA library, 0.1% formaldehyde crosslink after washing; high values mean tight binding
Holding throughout (conditions): protein: recombinant; tags: N-terminal GST; dsDNA, one strand shown

One assay has as its target T1, FLI1 (Homo sapiens, UniProt Q01543 1-452).
T1 sequence: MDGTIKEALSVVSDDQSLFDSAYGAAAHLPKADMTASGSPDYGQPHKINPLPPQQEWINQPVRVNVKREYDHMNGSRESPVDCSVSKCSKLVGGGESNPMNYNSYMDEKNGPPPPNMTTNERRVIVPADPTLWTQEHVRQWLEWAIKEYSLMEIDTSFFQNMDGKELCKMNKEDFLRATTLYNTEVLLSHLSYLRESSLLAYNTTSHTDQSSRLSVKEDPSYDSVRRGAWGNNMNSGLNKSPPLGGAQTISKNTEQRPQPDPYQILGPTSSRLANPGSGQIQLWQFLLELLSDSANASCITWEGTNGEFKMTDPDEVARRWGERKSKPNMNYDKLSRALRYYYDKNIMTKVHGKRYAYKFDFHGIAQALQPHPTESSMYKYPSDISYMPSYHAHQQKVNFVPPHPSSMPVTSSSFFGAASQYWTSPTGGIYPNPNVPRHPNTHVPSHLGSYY
The essentials: (§1)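 Each value of binding signal is a hexamer's read frequency for a factor divided by the same hexamer's frequency in the tag-only sample. Barcoded, bead-captured GST fusions of human transcription factors made in yeast were pooled with that sample and incubated with 200 nmole of a random double-stranded 16-mer DNA library in Tris/NaCl/DTT/glycerol buffer at room temperature for 30 min. Washing, 0.1% formaldehyde crosslinking, proximity ligation, PCR and Illumina NextSeq500 sequencing followed.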

For another assay, the target named is T2, ELK1 (Homo sapiens, UniProt P19419 1-428).
T2 sequence: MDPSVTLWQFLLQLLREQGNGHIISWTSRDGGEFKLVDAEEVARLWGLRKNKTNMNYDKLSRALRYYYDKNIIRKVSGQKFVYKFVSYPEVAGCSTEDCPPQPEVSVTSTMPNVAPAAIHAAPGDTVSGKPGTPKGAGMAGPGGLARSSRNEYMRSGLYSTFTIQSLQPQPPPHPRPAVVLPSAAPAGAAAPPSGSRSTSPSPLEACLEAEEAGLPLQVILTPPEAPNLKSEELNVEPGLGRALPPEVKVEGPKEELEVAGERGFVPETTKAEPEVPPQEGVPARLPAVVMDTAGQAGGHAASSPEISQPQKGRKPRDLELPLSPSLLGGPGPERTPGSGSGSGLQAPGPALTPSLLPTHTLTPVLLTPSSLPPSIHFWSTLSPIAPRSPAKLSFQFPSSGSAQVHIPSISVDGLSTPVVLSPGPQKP
The essentials: as §1

For another assay, the target named is T3, ERG (Homo sapiens, UniProt P11308 1-479).
T3 sequence: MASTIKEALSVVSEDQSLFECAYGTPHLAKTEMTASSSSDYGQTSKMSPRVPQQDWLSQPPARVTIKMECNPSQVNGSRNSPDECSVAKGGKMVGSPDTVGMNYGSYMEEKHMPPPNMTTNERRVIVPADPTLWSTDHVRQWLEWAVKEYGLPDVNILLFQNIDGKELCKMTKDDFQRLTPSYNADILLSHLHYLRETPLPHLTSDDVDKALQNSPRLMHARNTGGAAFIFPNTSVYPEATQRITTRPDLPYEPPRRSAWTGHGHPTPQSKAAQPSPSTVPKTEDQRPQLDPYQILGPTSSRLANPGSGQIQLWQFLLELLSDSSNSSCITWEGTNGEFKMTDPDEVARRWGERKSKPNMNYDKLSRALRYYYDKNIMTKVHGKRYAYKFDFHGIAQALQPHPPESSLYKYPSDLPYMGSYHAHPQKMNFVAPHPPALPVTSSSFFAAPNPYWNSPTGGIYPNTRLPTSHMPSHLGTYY
The gist of the method:
as §1

Another assay addresses SPIB (Homo sapiens, UniProt Q01892 1-262). The essentials:
as §1

In a further assay the target is T4, SPIC (Homo sapiens, UniProt Q8N5J4 1-248).
T4 sequence: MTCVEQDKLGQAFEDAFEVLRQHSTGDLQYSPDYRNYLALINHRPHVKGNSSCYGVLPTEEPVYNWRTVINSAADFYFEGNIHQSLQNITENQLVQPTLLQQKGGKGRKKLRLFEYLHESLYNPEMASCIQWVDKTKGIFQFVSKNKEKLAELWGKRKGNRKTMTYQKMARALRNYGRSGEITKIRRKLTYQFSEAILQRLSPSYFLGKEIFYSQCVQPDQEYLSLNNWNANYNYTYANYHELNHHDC
The gist of the method:
as §1

The target in the next assay is T5, ETV7 (Homo sapiens, UniProt Q9Y603 1-341).
T5 sequence: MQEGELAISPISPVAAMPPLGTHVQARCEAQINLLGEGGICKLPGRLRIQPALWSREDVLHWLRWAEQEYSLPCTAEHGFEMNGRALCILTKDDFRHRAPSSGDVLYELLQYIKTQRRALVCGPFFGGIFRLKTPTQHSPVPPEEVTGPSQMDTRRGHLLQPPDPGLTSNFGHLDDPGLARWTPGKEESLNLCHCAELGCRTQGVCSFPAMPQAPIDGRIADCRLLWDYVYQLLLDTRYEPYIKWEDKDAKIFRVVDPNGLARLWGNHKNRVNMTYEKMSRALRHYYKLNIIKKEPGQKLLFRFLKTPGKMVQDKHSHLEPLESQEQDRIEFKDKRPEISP
The essentials: as §1

The target of a further assay is T6, ETV3 (Homo sapiens, UniProt P41162-2 1-143).
T6 sequence: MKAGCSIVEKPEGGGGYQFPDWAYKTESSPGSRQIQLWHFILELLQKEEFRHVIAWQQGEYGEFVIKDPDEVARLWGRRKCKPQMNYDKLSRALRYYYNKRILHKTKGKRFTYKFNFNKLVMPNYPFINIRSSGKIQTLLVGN
The gist of the method: as §1

The next assay addresses ELF4 (Homo sapiens, UniProt Q99607 1-663). The gist of the method: as §1
A further assay deals with T7, ETV2 (Homo sapiens, UniProt O00321 1-342).
T7 sequence: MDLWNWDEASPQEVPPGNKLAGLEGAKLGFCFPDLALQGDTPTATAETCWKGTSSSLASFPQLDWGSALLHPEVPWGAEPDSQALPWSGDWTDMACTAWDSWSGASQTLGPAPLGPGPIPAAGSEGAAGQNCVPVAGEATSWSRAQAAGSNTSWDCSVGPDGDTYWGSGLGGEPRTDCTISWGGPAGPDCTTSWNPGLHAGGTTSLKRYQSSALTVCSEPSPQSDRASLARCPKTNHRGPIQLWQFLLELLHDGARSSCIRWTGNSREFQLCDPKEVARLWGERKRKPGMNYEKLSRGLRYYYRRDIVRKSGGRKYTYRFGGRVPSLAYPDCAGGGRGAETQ
The gist of the method:
as §1

The next assay deals with T8, ELK3 (Homo sapiens, UniProt P41970 1-407).
T8 sequence: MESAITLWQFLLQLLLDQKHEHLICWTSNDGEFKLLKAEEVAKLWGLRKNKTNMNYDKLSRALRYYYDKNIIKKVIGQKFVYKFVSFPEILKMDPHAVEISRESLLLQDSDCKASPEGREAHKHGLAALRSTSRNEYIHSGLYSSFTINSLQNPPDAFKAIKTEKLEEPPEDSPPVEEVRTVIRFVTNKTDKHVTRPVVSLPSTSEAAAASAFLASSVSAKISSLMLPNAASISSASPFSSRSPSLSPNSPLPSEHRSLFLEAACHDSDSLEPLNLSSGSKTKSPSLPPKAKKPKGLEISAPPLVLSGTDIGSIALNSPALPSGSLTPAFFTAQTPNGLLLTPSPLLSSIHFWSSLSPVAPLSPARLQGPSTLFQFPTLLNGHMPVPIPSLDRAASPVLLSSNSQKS
The gist of the method: as §1

ELF4, sequence (Q99607 whole entry): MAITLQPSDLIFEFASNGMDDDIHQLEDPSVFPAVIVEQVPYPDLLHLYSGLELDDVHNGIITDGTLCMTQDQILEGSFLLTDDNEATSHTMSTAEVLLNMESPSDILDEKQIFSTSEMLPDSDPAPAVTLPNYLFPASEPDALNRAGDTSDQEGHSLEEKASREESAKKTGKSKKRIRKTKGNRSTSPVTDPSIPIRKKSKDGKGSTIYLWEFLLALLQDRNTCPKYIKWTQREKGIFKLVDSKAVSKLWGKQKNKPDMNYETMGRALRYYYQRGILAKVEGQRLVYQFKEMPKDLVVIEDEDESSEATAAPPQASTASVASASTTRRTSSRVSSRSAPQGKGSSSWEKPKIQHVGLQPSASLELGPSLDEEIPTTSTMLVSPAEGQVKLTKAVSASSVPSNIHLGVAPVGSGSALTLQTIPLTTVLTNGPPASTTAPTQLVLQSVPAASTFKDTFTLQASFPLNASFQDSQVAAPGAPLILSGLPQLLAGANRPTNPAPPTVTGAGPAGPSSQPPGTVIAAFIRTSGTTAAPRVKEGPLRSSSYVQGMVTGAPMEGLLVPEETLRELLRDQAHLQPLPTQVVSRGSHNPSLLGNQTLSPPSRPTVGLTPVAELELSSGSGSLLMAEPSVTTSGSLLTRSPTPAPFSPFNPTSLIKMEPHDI
SPIB, sequence (Q01892 whole entry): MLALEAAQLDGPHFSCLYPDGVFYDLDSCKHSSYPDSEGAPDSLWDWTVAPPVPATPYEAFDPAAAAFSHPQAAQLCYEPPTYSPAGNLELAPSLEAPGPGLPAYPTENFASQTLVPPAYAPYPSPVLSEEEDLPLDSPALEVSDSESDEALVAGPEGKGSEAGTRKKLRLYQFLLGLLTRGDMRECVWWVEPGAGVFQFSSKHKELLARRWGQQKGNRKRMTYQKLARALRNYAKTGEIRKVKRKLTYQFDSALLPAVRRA

As to CCCGCG, the binding signal in the assay with FLI1 is 1.02 fold enrichment (6-mer frequency, TF over GST control); with ELK1, 1.05 fold enrichment (6-mer frequency, TF over GST control); with ERG it was 1.02 fold enrichment (6-mer frequency, TF over GST control); in the assay with SPIB, 1.11 fold enrichment (6-mer frequency, TF over GST control); in the assay with SPIC, 1.05 fold enrichment (6-mer frequency, TF over GST control); with ETV7, 1.03 fold enrichment (6-mer frequency, TF over GST control). In addition, the binding signal with ETV3 was 1.01 fold enrichment (6-mer frequency, TF over GST control).

In the case of TGGCGT, the binding signal in the assay with FLI1 is 1.01 fold enrichment (6-mer frequency, TF over GST control); with SPIC, 1.04 fold enrichment (6-mer frequency, TF over GST control); with ELF4, 1.01 fold enrichment (6-mer frequency, TF over GST control); with ETV2 it was 1.05 fold enrichment (6-mer frequency, TF over GST control).

With GTGTAC, the binding signal in the assay with FLI1 is 1.07 fold enrichment (6-mer frequency, TF over GST control); in the assay with ELK3, 1.03 fold enrichment (6-mer frequency, TF over GST control); with SPIC it was 1.2 fold enrichment (6-mer frequency, TF over GST control).
